Among the data in PubChem BioAssay (NCI) are growth inhibition values, retold here.

A short description of test [1]: NCI Yeast Anticancer Drug Screen. Data for the rad50 strain (AID 155).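 Also: 0% = growth of vehicle-only cultures of the same strain.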 The settings on record: S. cerevisiae rad50 strain growth inhibition, hits give high values. The procedure, abridged: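 A DNA repair-deficient yeast mutant serves as the test organism; compound-induced growth inhibition is calculated against vehicle-treated cells.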
A short description of test [2]: NCI Yeast Anticancer Drug Screen. Data for the mec2-1 strain (AID 157). Conditions: S. cerevisiae mec2-1 strain, hits give high values. An outline of the steps: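 Mutant yeast (mec2-1) grown with compound; growth inhibition relative to vehicle control reported.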
Test [3] can be described thus: NCI Yeast Anticancer Drug Screen. Data for the sgs1 mgt1 strain (AID 161).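 Also: 0% = growth of cultures given vehicle only.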 Conditions: S. cerevisiae sgs1 mgt1 strain, hits give high values. The procedure, abridged: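 Yeast cells carrying a defined DNA-repair defect were exposed to test compounds. Growth inhibition was measured relative to vehicle-treated controls.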
Test [4] is described as follows: NCI Yeast Anticancer Drug Screen. Data for the cln2 rad14 strain (AID 165).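 Also: 0% = growth equal to vehicle treated cultures.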 Conditions: S. cerevisiae cln2 rad14 strain, hits give high values. The procedure, abridged: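 Readout is yeast growth inhibition versus vehicle-treated controls, using a strain with cln2 and rad14 alterations exposed to compound.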
Test [5] is described as follows: NCI Yeast Anticancer Drug Screen. Data for the bub3 strain (AID 167). The settings on record: S. cerevisiae bub3 mutant strain, hits give high values. An outline of the steps: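 Inhibition values come from growth of compound-treated mutant yeast normalised to vehicle-treated controls.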
Test [6] in a line: NCI Yeast Anticancer Drug Screen. Data for the mlh1 rad18 strain (AID 175). Conditions: S. cerevisiae mlh1 rad18 strain growth inhibition, hits give high values. An outline of the steps:
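Genetically defined yeast (DNA repair-deficient) exposed to compounds; growth inhibition determined relative to vehicle.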

The mark [7] stands for this setting: at 5.0 µM (retest, dose inferred, filed as 0.5).
[8] abbreviates: at 50.0 µM (retest, dose inferred, filed as 5.0).

Compounds without any hit were thinned out: in the full panel of roughly 79,000, 15% have a hit. Values without a mark were called inactive. Active and inactive are the calls of the source. Rule as the data show it: active = growth inhibition above about 70%; inactive = the rest.

For the compound `Cc1cc2nc3ccc(N(C)C)cc3nc2cc1N`, the growth inhibition in test [1] (setting [7]) was 42%; in test [1] (setting [8]), 94% (active); in test [1] (at 50.0 µM) it was 51.6%; in test [2] (setting [7]), 20%; in test [2] (setting [8]), 89% (active); in test [2] (at 50.0 µM), 93.8% (active). Also, the growth inhibition was 42% in test [3] (setting [7]); 94% (active) in test [3] (setting [8]); 45.9% in test [3] (at 50.0 µM); 29% in test [4] (setting [7]); 80% (active) in test [4] (setting [8]); 82.2% (active) in test [4] (at 50.0 µM). Also, the growth inhibition in test [5] (setting [7]) was 19%; in test [5] (setting [8]), 90% (active); in test [5] (at 50.0 µM) it was 94.9% (active); in test [6] (setting [7]), 42%; in test [6] (setting [8]), 92% (active); in test [6] (at 50.0 µM), 92% (active).
Regarding `CCc1cccc(CC)c1Nc1nc2c(s1)C(=O)c1ccccc1C2=O`, the growth inhibition in test [1] (setting [7]) is 100% (active); in test [1] (setting [8]), 99% (active); in test [1] (at 50.0 µM) it was 89.5% (active); in test [2] (setting [7]) it was 100% (active); in test [2] (setting [8]) it was 99% (active); in test [2] (at 50.0 µM) it was 91.9% (active). Further, the growth inhibition in test [3] (setting [7]) is 100% (active); in test [3] (setting [8]), 99% (active); in test [3] (at 50.0 µM) it was 92.7% (active); in test [4] (setting [7]) it was 87% (active); in test [4] (setting [8]) it was 98% (active); in test [4] (at 50.0 µM), 90.3% (active). Besides, the growth inhibition in test [5] (setting [7]) was 100% (active); in test [5] (setting [8]), 99% (active); in test [5] (at 50.0 µM), 92.2% (active); in test [6] (setting [7]) it was 99% (active); in test [6] (setting [8]), 98% (active); in test [6] (at 50.0 µM), 90.8% (active).
Take `Cc1cc(O)ccc1N=Nc1ccccc1`: the growth inhibition in test [1] (setting [7]) is 10%; in test [1] (setting [8]) it was 99% (active); in test [1] (at 50.0 µM), 99.7% (active); in test [2] (setting [7]), -1%; in test [2] (setting [8]), 99% (active); in test [2] (at 50.0 µM), 99.8% (active). For the same compound, the growth inhibition in test [3] (setting [7]) is -1%; in test [3] (setting [8]), 99% (active); in test [3] (at 50.0 µM) it was 99.7% (active); in test [4] (setting [7]) it was -8%; in test [4] (setting [8]) it was 99% (active); in test [4] (at 50.0 µM), 99.4% (active). Moreover, the growth inhibition in test [5] (setting [7]) was 14%; in test [5] (setting [8]), 99% (active); in test [5] (at 50.0 µM), 99.5% (active); in test [6] (setting [7]), 1%; in test [6] (setting [8]), 99% (active); in test [6] (at 50.0 µM), 99.7% (active).
Take `O=C(OC1CC2CC1C1CC=CC21)c1ccccc1` (configuration not stated): the growth inhibition in test [1] (setting [7]) was -3%; in test [1] (setting [8]), -3%; in test [1] (at 50.0 µM), -5.55%; in test [2] (setting [7]), -6%; in test [2] (setting [8]) it was 2%; in test [2] (at 50.0 µM) it was 10.9%. The growth inhibition in test [3] (setting [7]) was -8%; in test [3] (setting [8]), 1%; in test [3] (at 50.0 µM), -3.8%; in test [4] (setting [7]), -5%; in test [4] (setting [8]), -24%; in test [4] (at 50.0 µM), -4.4%. Further, the growth inhibition was 46% in test [5] (setting [7]); 68% in test [5] (setting [8]); 21.9% in test [5] (at 50.0 µM); -5% in test [6] (setting [7]); -3% in test [6] (setting [8]); -3.95% in test [6] (at 50.0 µM).
`COc1ccc(OP2(Oc3ccc(OC)cc3)=NP(Oc3ccc(OC)cc3)(Oc3ccc(OC)cc3)=NP(Oc3ccc(OC)cc3)(Oc3ccc(OC)cc3)=NP(Oc3ccc(OC)cc3)(Oc3ccc(OC)cc3)=N2)cc1`: the growth inhibition in test [1] (setting [7]) is 41%; in test [1] (setting [8]) it was 2%; in test [1] (at 50.0 µM) it was 61.3%; in test [2] (setting [7]), 7%; in test [2] (setting [8]), -9%; in test [2] (at 50.0 µM), 65.8%. The growth inhibition in test [3] (setting [7]) was 71% (active); in test [3] (setting [8]), 28%; in test [3] (at 50.0 µM) it was 67.3%; in test [4] (setting [7]), 0%; in test [4] (setting [8]), -13%; in test [4] (at 50.0 µM), 24.1%. Further, the growth inhibition was 20% in test [5] (setting [7]); 35% in test [5] (setting [8]); 54.5% in test [5] (at 50.0 µM); 17% in test [6] (setting [7]); -2% in test [6] (setting [8]); 78.8% (active) in test [6] (at 50.0 µM).
Turning to `CCCCC(O)(c1ccc2nc(NC(=O)OC)[nH]c2c1)c1cccs1` (configuration not stated), the growth inhibition in test [1] (setting [7]) is -7%; in test [1] (setting [8]), 58%; in test [1] (at 50.0 µM) it was 7.8%; in test [2] (setting [7]) it was -4%; in test [2] (setting [8]), 62%; in test [2] (at 50.0 µM) it was 74.8% (active). The growth inhibition in test [3] (setting [7]) is -4%; in test [3] (setting [8]), 69%; in test [3] (at 50.0 µM), 49.5%; in test [4] (setting [7]), -15%; in test [4] (setting [8]) it was 10%; in test [4] (at 50.0 µM), 36%. Besides, the growth inhibition in test [5] (setting [7]) was -8%; in test [5] (setting [8]) it was 41%; in test [5] (at 50.0 µM), 35.5%; in test [6] (setting [7]) it was -5%; in test [6] (setting [8]) it was 62%; in test [6] (at 50.0 µM) it was 94.5% (active).
In the case of `CS(=O)(=O)OCCN(CCOS(C)(=O)=O)c1ccc(C=Nc2ccc3ccccc3c2)c(Cl)c1`, the growth inhibition in test [1] (setting [7]) is 5%; in test [1] (setting [8]), 22%; in test [1] (at 50.0 µM), 10.4%; in test [2] (setting [7]), -203%; in test [2] (setting [8]), -3%; in test [2] (at 50.0 µM), 23.1%. Also, the growth inhibition is 3% in test [3] (setting [7]); 14% in test [3] (setting [8]); 34% in test [3] (at 50.0 µM); 11% in test [4] (setting [7]); -9% in test [4] (setting [8]); 35.4% in test [4] (at 50.0 µM). For the same compound, the growth inhibition was 0% in test [5] (setting [7]); -9% in test [5] (setting [8]); 5.85% in test [5] (at 50.0 µM); 7% in test [6] (setting [7]); 34% in test [6] (setting [8]); 66% in test [6] (at 50.0 µM).
`Cc1cccc2c1C(=O)N(CC[P+](c1ccccc1)(c1ccccc1)c1ccccc1)C2=O`: the growth inhibition in test [1] (setting [7]) was 77% (active); in test [1] (setting [8]) it was 85% (active); in test [1] (at 50.0 µM) it was 58.1%; in test [2] (setting [7]) it was 58%; in test [2] (setting [8]) it was 87% (active); in test [2] (at 50.0 µM), 70.3% (active). In addition, the growth inhibition in test [3] (setting [7]) was 70% (active); in test [3] (setting [8]) it was 93% (active); in test [3] (at 50.0 µM) it was 61.9%; in test [4] (setting [7]), 58%; in test [4] (setting [8]), 91% (active); in test [4] (at 50.0 µM), 35.3%. Also, the growth inhibition is 80% (active) in test [5] (setting [7]); 95% (active) in test [5] (setting [8]); 70.5% (active) in test [5] (at 50.0 µM); 64% in test [6] (setting [7]); 86% (active) in test [6] (setting [8]); 67.9% in test [6] (at 50.0 µM).
Turning to `CCCCCCCCCCCC#CCCCCC(=O)O`, the growth inhibition in test [1] (setting [7]) was 87% (active); in test [1] (setting [8]), 94% (active); in test [1] (at 50.0 µM) it was 56.8%; in test [2] (setting [7]), 95% (active); in test [2] (setting [8]), 97% (active); in test [2] (at 50.0 µM), 62.5%. Also, the growth inhibition in test [3] (setting [7]) was 93% (active); in test [3] (setting [8]) it was 96% (active); in test [3] (at 50.0 µM), 83.7% (active); in test [4] (setting [7]) it was 27%; in test [4] (setting [8]), 91% (active); in test [4] (at 50.0 µM), 61%. Further, the growth inhibition in test [5] (setting [7]) is 96% (active); in test [5] (setting [8]), 95% (active); in test [5] (at 50.0 µM), 67.7%; in test [6] (setting [7]) it was 96% (active); in test [6] (setting [8]) it was 95% (active); in test [6] (at 50.0 µM), 60%.
